Experimental data from PubChem BioAssay AID1159580 (chemical genetic matrix, 2015).
The whole screen tested about 5,500 compounds, of which about 2,000 (36%) were called active. Inconclusive results (about 18%) are left out. No stated cut-off is given here; in the data, active means normalized growth mostly below about 0.91 (no sharp cut-off); inconclusive means no clear call, values can overlap the other calls; inactive means mostly above about 0.92. This is one part of the list.

Test: chemical genetic growth profiling, strain panel (AID 1159580);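 further: tested at 20 µM; growth read once vehicle control cultures reached saturation at 30 °C; 1 = growth at the plate median or of vehicle wells; lower values mean less growth of the strain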
Settings: S. cerevisiae deletion strains, growth OD
[1] = locus YHR030C, strain SLT2, hits give low values
[2] = locus YHR079C, strain IRE1, hits give low values
[3] = locus YJL095W, strain BCK1, hits give low values
[4] = locus YJR066W, strain TOR1, hits give low values
[5] = locus YLR113W, strain HOG1, hits give low values
[6] = locus YNL183C, strain NPR1, hits give low values
[7] = locus YOR231W, strain MKK1, hits give low values
[8] = locus YPL256C, strain CLN2, hits give low values
[9] = locus YDL101C, strain DUN1, hits give low values

Measured: normalized growth

C[n+]1ccccc1/C=N\O
inactive: [1] 0.981 | [2] 0.987 | [3] 0.996 | [4] 0.932 | [5] 0.997 | [6] 0.934 | [7] 1 | [8] 0.974

CN1C(=O)CN=C(c2ccccc2)c2ccccc21
inactive: locus YAL013W, strain DEP1, hits give low values 1.01 | locus YBR229C, strain ROT2, hits give low values 0.997 | locus YCL061C, strain MRC1, hits give low values 0.999 | [9] 0.995 | locus YDR150W, strain NUM1, hits give low values 0.86 | locus YEL061C, strain CIN8, hits give low values 1 | locus YGR078C, strain PAC10, hits give low values 1 | [1] 1.03 | locus YHR087W, strain rtc3, hits give low values 0.995 | locus YJR043C, strain POL32, hits give low values 1.01 | locus YJR075W, strain HOC1, hits give low values 0.994 | locus YKL190W, strain CNB1, hits give low values 1 | locus YLR039C, strain RIC1, hits give low values 1.02 | locus YLR058C, strain SHM2 (second series), hits give low values 1.01 | locus YLR085C, strain ARP6, hits give low values 1.02 | locus YLR262C, strain YPT6, hits give low values 1.01 | locus YML094W, strain GIM5, hits give low values 1 | locus YMR219W, strain ESC1, hits give low values 1 | locus YMR263W, strain SAP30, hits give low values 0.981 | locus YMR307W, strain GAS1, hits give low values 1.02 | locus YNL153C, strain GIM3, hits give low values 1 | locus YNL298W, strain CLA4 (second series), hits give low values 1.01 | locus YNL322C, strain KRE1, hits give low values 0.991 | locus YNR030W, strain Alg12, hits give low values 1.02 | locus YPL055C, strain LGE1, hits give low values 0.854 | locus YPL241C, strain CIN2, hits give low values 1.05 | locus YPR135W, strain CTF4, hits give low values 0.979

Cc1cc(SCc2[nH]nc3oc(=O)cc(C)c23)c(Cl)cc1Cl
inactive: locus YAR019C, strain CDC15, hits give low values 0.979 | locus YBL105C, strain PKC1, hits give low values 0.993 | locus YBR135W, strain CKS1, hits give low values 0.984 | locus YBR136W, strain MEC1, hits give low values 0.987 | locus YBR160W, strain CDC28, hits give low values 0.986 | locus YDL017W, strain CDC7, hits give low values 0.988 | locus YDL028C, strain MPS1, hits give low values 0.991 | [9] 0.989 | locus YDL108W, strain KIN28, hits give low values 0.98 | locus YDL132W, strain cdc53, hits give low values 0.987 | locus YDL214C, strain PRR2, hits give low values 1.01 | locus YDR052C, strain DBF4, hits give low values 0.981 | locus YDR054C, strain cdc34, hits give low values 0.983 | locus YDR226W, strain ADK1, hits give low values 0.972 | locus YDR477W, strain SNF1, hits give low values 1.01 | locus YER123W, strain YCK3, hits give low values 0.993 | locus YER133W, strain GLC7, hits give low values 1.03 | locus YFL009W, strain cdc4, hits give low values 0.984 | locus YFL029C, strain CAK1, hits give low values 0.979 | locus YFR003C, strain YPI1, hits give low values 0.994 | locus YFR019W, strain FAB1, hits give low values 0.995 | locus YFR028C, strain CDC14, hits give low values 0.99 | locus YGR040W, strain KSS1, hits give low values 1.01 | locus YGR052W, strain FMP48, hits give low values 1.03 | locus YGR092W, strain DBF2, hits give low values 0.973 | [1] 1.1 | [2] 0.992 | locus YHR082C, strain KSP1, hits give low values 1.13 | locus YHR205W, strain SCH9, hits give low values 0.968 | locus YIL147C, strain SLN1, hits give low values 0.979 | [3] 0.947 | locus YJL128C, strain PBS2, hits give low values 0.933 | locus YJL157C, strain FAR1, hits give low values 1 | locus YJR016C, strain ILV3, hits give low values 0.994 | locus YJR066W, strain TOR1 (second series), hits give low values 0.983 | [4] 1.05 | locus YKL048C, strain ELM1, hits give low values 0.993 | locus YKL067W, strain YNK1, hits give low values 1.01 | locus YKL101W, strain HSL1, hits give low values 1.01 | locus YKL193C, strain SDS22, hits give low values 0.982 | locus YKL203C, strain TOR2, hits give low values 1.04 | [5] 1 | locus YLR133W, strain CKI1, hits give low values 0.998 | locus YLR403W, strain SFP1, hits give low values 0.996 | locus YML070W, strain DAK1, hits give low values 1.02 | locus YMR001C, strain CDC5, hits give low values 0.99 | locus YMR205C, strain PFK2 (second series), hits give low values 1.03 | locus YMR277W, strain FCP1, hits give low values 0.981 | locus YNL006W, strain LST8, hits give low values 0.984 | locus YNL020C, strain ARK1, hits give low values 0.981 | locus YNL161W, strain CBK1, hits give low values 1.01 | [6] 1.05 | locus YNL207W, strain RIO2, hits give low values 0.986 | locus YNL222W, strain SSU72, hits give low values 0.979 | locus YNL307C, strain MCK1 (second series), hits give low values 0.994 | locus YOL078W, strain AVO1, hits give low values 0.998 | locus YOL136C, strain PFK27, hits give low values 1.01 | locus YOR061W, strain CKA2, hits give low values 0.973 | locus YOR119C, strain RIO1, hits give low values 1.08 | [7] 0.985 | locus YOR329C, strain SCD5, hits give low values 0.989 | locus YPL031C, strain PHO85, hits give low values 0.988 | locus YPL153C, strain RAD53, hits give low values 0.987 | locus YPL204W, strain HRR25, hits give low values 0.97 | locus YPL209C, strain IPL1, hits give low values 0.991 | [8] 1.08 | locus YPR025C, strain CCL1, hits give low values 0.99 | locus YPR106W, strain ISR1, hits give low values 1 | locus YPR111W, strain DBF20, hits give low values 0.974 | strain NNK1, hits give low values 0.985 | strain TSCII, hits give low values 0.98
